This note sets out measurements from the supplement of paper PMC10811239.

The subject of this assay is LEGO organoid PTCC (PTEN-/-; TP53-/-; CDKN2A-/-; CDKN2B-/-). The assay is described as follows: bioluminescence (viable cell) signal fold change after vs before treatment, normalised to DMSO (ratio); higher = more tumour cell growth / less inhibition. The note with it: 10 µM; treatment time 6 days. The procedure:
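Luc2-labelled iPSC-derived glioblastoma-like organoids (LEGOs, genotypes PT = PTEN-/-;TP53-/-, PTCC = plus CDKN2A/B-/-, PTN = plus NF1-/-) were treated with 10 uM drug for 6 days (applied every other day) at 37 C. Bioluminescence imaging was done before treatment and 2 days after the last dose. BLI signals were normalised to the DMSO control on the same day and then to the pre-treatment signal (N=3).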
As to `CCN(C)C(=O)Oc1cccc([C@H](C)N(C)C)c1.O=C(O)[C@H](O)[C@@H](O)C(=O)O` [Rivastigmine tartrate], the bioluminescence is 0.566.

As for `NCC(CC(=O)O)c1ccc(Cl)cc1` (configuration not stated) [Baclofen], the bioluminescence worked out at 0.877.

As to `CN[C@@H]1C[C@H]2O[C@@](C)([C@@H]1OC)n1c3ccccc3c3c4c(c5c6ccccc6n2c5c31)C(=O)NC4` [Staurosporine], the bioluminescence is 0.

For the compound `O=C(O)CCCc1ccc(N(CCCl)CCCl)cc1` [Chloroambucil], the bioluminescence turned out to be 1.06.

As to `Cc1cccc([C@H](C)c2cnc[nH]2)c1C.Cl` [Dexmedetomidine HCl], the bioluminescence amounted to 1.39.

In the case of `CC(C)c1cccc(C(C)C)c1O` [Propofol], the bioluminescence worked out at 0.675.

For the compound `Cl.Cn1c(CCCC(=O)O)nc2cc(N(CCCl)CCCl)ccc21` [Bendamustine hydrochloride], the bioluminescence stood at 0.752.

Consider `NCC1(CC(=O)O)CCCCC1` [Gabapentin], for which the bioluminescence came out at 1.26.

On to `CCN(C)C(=O)Oc1cccc([C@H](C)N(C)C)c1` [Rivastigmine], for which the bioluminescence stood at 0.555.

Regarding `Cc1n[nH]cc1-c1cc2[nH]c([C@@H]3CC4CCN3CC4)nc(=O)c2s1` [Simurosertib], the bioluminescence stood at 1.46.

Regarding `CCC1(c2ccc(N)cc2)CCC(=O)NC1=O` (configuration not stated) [Aminoglutethimide], the bioluminescence amounted to 1.11.

As to `COc1cc2c(cc1OC)[C@@H]1CC(=O)[C@@H](CC(C)C)CN1CC2.COc1cc2c(cc1OC)[C@H]1CC(=O)[C@H](CC(C)C)CN1CC2` [Tetrabenazine], the bioluminescence is 1.1.

As to `CCOC(=O)c1cncn1[C@H](C)c1ccccc1` [Etomidate], the bioluminescence was determined as 1.01.

For the compound `CC[C@@H](C(N)=O)N1CCCC1=O` [Levetiracetam], the bioluminescence amounted to 1.07.

With `COc1ccc(C(CN(C)C)C2(O)CCCCC2)cc1.Cl` (configuration not stated) [Venlafaxine hydrochloride], the bioluminescence stood at 0.737.

For the compound `CN(C)C(=O)Oc1ccc[n+](C)c1.[Br-]` [Mestinon], the bioluminescence worked out at 1.67.

`CC(C)C[C@H]1C(=O)N2CCC[C@H]2[C@]2(O)O[C@](NC(=O)[C@@H]3C[C@@H]4c5cccc6[nH]cc(c56)C[C@H]4N(C)C3)(C(C)C)C(=O)N12.CC(C)[C@@]1(NC(=O)[C@@H]2C[C@@H]3c4cccc5[nH]cc(c45)C[C@H]3N(C)C2)O[C@@]2(O)[C@@H]3CCCN3C(=O)[C@H](Cc3ccccc3)N2C1=O.CC(C)[C@H]1C(=O)N2CCC[C@H]2[C@]2(O)O[C@](NC(=O)[C@@H]3C[C@@H]4c5cccc6[nH]cc(c56)C[C@H]4N(C)C3)(C(C)C)C(=O)N12.CCC(C)[C@H]1C(=O)N2CCC[C@H]2[C@]2(O)O[C@](NC(=O)[C@@H]3C[C@@H]4c5cccc6[nH]cc(c56)C[C@H]4N(C)C3)(C(C)C)C(=O)N12.CS(=O)(=O)O` [Dihydroergotoxine mesylate]: the bioluminescence stood at 1.82.
